PMC5540273 (PLoS ONE, 2017)

What was measured:
Settings in all cases: concentration: 1 μM,replicates: in singlicate; n = 1
SNARK = test system: T1, SNARK
T1 construct: gene NUAK2

SNRK = test system: SNRK
SRC = test system: SRC
SRMS = test system: SRMS
SRPK1 = test system: SRPK1
SRPK2 = test system: SRPK2
SRPK3 = test system: SRPK3
STK16 = test system: STK16
STK33 = test system: STK33
STK35 = test system: STK35
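Also: KINOMEscan kinase panel screen.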

| Structure (SMILES) | %Inh (SNARK) | %Inh (SNRK) | %Inh (SRC) | %Inh (SRMS) | %Inh (SRPK1) | %Inh (SRPK2) | %Inh (SRPK3) | %Inh (STK16) | %Inh (STK33) | %Inh (STK35) |
| --- | --- | --- | --- | --- | --- | --- | --- | --- | --- | --- |
| O=C(NCCCN1CCOC1=O)c1cnc(NCc2cc(Cl)ccc2Cl)nc1NC1CCCC1 | 0% | 5% | 11% | 0% | 39% | 0% | 26% | 15% | 0% | 13% |
| Nc1nc(Nc2ccccc2)cc(-c2ccc3c(N)n[nH]c3c2)n1 [GSK2225749] | 21% | 0% | 0% | 0% | 80% | 2% | 83% | 59% | 14% | 0% |
| Cl.Cl.Nc1nc(-c2ccc3c(N)n[nH]c3c2)cc(N2CCCC(NC(=O)c3ccccc3)C2)n1 (stereo not drawn) [GSK2286775] | 21% | 0% | 0% | 0% | 56% | 0% | 53% | 31% | 0% | 0% |
| Cl.Cl.NC[C@H](CC1CCCCC1)NC(=O)c1cc(Br)c(-c2ccnc3[nH]ccc23)s1 [GSK1581427] | 90.5% | 0% | 28% | 0% | 82% | 14% | 87% | 27% | 89% | 23% |
| CCN(CC)CCCCNc1ncc2cc(-c3c(Cl)cccc3Cl)c(NC(=O)NC(C)(C)C)nc2n1 | 42% | 12% | 100% | 31% | 35% | 8% | 0% | 4% | 0% | 15% |
| CN(C)CCOc1ccc(-c2cc(-c3c[nH]nc3-c3ccccn3)ccn2)cc1 [GW835314] | 19% | 80% | 20% | 0% | 0% | 0% | 19% | 75% | 0% | 0% |
| NC(=O)c1cc(-c2ccccc2)cc2c(C3CCNCC3)c[nH]c12 [GSK301362] | 91.8% | 0% | 0% | 0% | 58% | 0% | 0% | 8% | 0% | 49% |
| C=CC(=O)Nc1cc2c(Nc3ccc(F)c(Cl)c3)ncnc2cc1OCCCN1CCOCC1 [GW781483] | 0% | 14% | 71% | 0% | 4% | 32% |  | 0% | 8% |  |
| Cl.Cl.NC[C@H](Cc1ccc(C(F)(F)F)cc1)NC(=O)c1cc(Br)c(-c2ccnc3[nH]ccc23)s1 [GSK1487252] | 91.5% | 0% | 0% | 0% | 47% | 0% | 0% | 16% | 96.8% | 0% |
| CCN(CC)CCOc1ccc(Nc2ncc3cc(-c4c(Cl)cccc4Cl)c(=O)n(C)c3n2)cc1 [SB-601273] | 92.6% | 7% | 100% | 90.8% | 50% | 70% | 9% | 53% | 62% | 98.8% |
| Cl.Oc1cc(-c2nc(-c3ccccc3)[nH]c2-c2ccncc2)ccc1Cl [SB-386023] | 24% | 0% | 88% | 12% | 0% | 0% | 5% | 7% | 0% | 0% |
| O=C(NCCNc1ccnc(NCc2ccc(F)cc2)n1)c1cc2ccccc2s1 [GSK1379944] | 31% | 0% | 4% | 0% | 13% | 0% | 0% | 78% | 0% | 0% |
| C[C@@H]1CCN(C(=O)CC#N)C[C@@H]1N(C)c1ncnc2[nH]ccc12 | 73% | 15% | 0% | 0% | 39% | 18% | 1% | 0% | 0% | 0% |
| CC(C)N1C(=O)Cc2cc(Nc3ncc(C(F)(F)F)c(NCc4cccc(S(C)(=O)=O)c4)n3)ccc21 | 82% | 13% | 0% | 0% | 55% | 3% | 24% | 94.7% | 0% | 4% |
| Cc1ccc(-n2nc(C(C)(C)C)cc2NC(=O)Nc2ccc(OCCN3CCOCC3)c3ccccc23)cc1 [GW839464] | 0% | 0% | 0% | 8% | 64% | 0% | 29% | 6% | 21% | 0% |
| CCn1c(-c2nonc2N)nc2c(C#CC(C)(C)O)nc(OCCN)cc21.Cl.Cl [GSK902056] | 11% | 0% | 0% | 0% | 0% | 7% | 17% | 0% | 0% | 0% |
| Cc1occc1-c1nc(N)c(OC[C@@H](N)Cc2c[nH]c3ccccc23)cc1-c1cc2c(C)n[nH]c2cn1 [GSK1660450] | 96.9% | 0% | 95.6% | 0% | 71% | 0% | 56% | 3% | 84% | 28% |
| Cc1ccc2c(-c3ccncc3)c(-c3ccc(F)cc3)nn2c1.Cl [GW461484] | 4% | 0% | 7% | 5% | 0% | 17% | 0% | 8% | 14% | 0% |
| C[C@H]1Oc2cc(cnc2N)-c2c(nn(C)c2C#N)CN(C)C(=O)c2ccc(F)cc21 | 0% | 0% | 43% | 0% | 9% | 0% | 12% | 0% | 8% | 1% |
| C[C@@H](Oc1cc(-c2cnn(C3CCNCC3)c2)cnc1N)c1c(Cl)ccc(F)c1Cl | 96.7% | 6% | 83% | 18% | 3% | 0% | 33% | 0% | 0% |  |
| Cc1n[nH]c2ccc(-c3cc(OC[C@@H](N)Cc4ccccc4)cnc3-c3ccoc3)cc12.O=C(O)C(F)(F)F.O=C(O)C(F)(F)F [GSK507358] | 18% | 0% | 10% | 0% | 61% | 4% | 34% | 6% | 73% | 95.9% |
| Cc1cc(C(=O)Nc2ccc(Oc3ccc4nc(NC(=O)C5CC5)cn4n3)cc2)nn1-c1ccccc1 | 0% | 0% | 34% | 0% | 8% | 33% | 30% | 18% | 0% | 0% |
| CNC(=O)c1ccccc1Sc1ccc2c(/C=C/c3ccccn3)n[nH]c2c1 | 77% | 9% | 4% | 0% | 82% | 12% | 21% | 12% | 0% | 25% |
| COc1ccc(C[C@@H](CN)NC(=O)c2cc(Br)c(-c3ccnc4[nH]ccc34)s2)cc1.Cl.Cl [GSK1389063] | 98.2% | 0% | 36% | 0% | 86% | 0% | 28% | 55% | 99.2% | 14% |
| Cc1cc2cn[nH]c2cc1-c1cccc2c(N)c(C(N)=O)nnc12 | 62% | 11% | 17% | 35% | 49% | 14% | 34% | 0% | 0% | 0% |
| CN(C)CC(O)COc1ccc(Nc2nccc(-c3cnn4nc(N5CCOCC5)ccc34)n2)cc1 (stereo not drawn) [GW767488] | 93.6% | 31% | 5% | 100% | 76% | 8% | 80% | 98.7% | 54% | 5% |
| CC(C)Nc1cc(-c2ccc3c(N)n[nH]c3c2)nc(N)n1 [GSK2221681] | 17% | 0% | 0% | 0% | 69% | 0% | 43% | 19% | 0% | 0% |
